According to PubChem BioAssay (NCI):
This is part of a sample that, as a whole, favours compounds with a hit. Of some 83,000 tested, about 20% had one in any assay.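 Negative percent growth values reflect cell death: -40 means 40% of the cells present at the start died, and -100 means all died.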 A number with no mark means an inactive call. The source made the active and inactive calls. How the source made its calls: active means growth percent below 10; inactive means the rest.

Columns and labels:
Assay in all cases: NCI-60 one-dose screen, 48 h (100 = growth as untreated, 0 = no growth, -100 = all killed)
DU-145 prostate = settings: 10 µM unless noted
K-562 leukemia = settings: 10 µM unless noted
MALME-3M melanoma = settings: 10 µM unless noted
MDA-MB-231 breast = settings: 10 µM unless noted
SF-268 CNS = settings: 10 µM unless noted
SF-295 CNS = settings: 10 µM unless noted
SF-539 CNS = settings: 10 µM unless noted
M14 melanoma = settings: 10 µM unless noted
HCT-15 colon = settings: 10 µM unless noted
HT29 colon = settings: 10 µM unless noted
SNB-75 CNS = settings: 10 µM unless noted
SNB-19 CNS = settings: 10 µM unless noted
U251 CNS = settings: 10 µM unless noted
PC-3 prostate = settings: 10 µM unless noted
SK-MEL-5 melanoma = settings: 10 µM unless noted
UACC-62 melanoma = settings: 10 µM unless noted
LOX IMVI melanoma = settings: 10 µM unless noted
SK-MEL-28 melanoma = settings: 10 µM unless noted
RXF 393 renal = settings: 10 µM unless noted
UACC-257 melanoma = settings: 10 µM

Compound | growth (DU-145 prostate) [%] | growth (K-562 leukemia) | growth (MALME-3M melanoma) | growth (MDA-MB-231 breast) [%] | growth (SF-268 CNS) [%] | growth (SF-295 CNS) [%] | growth (SF-539 CNS) | growth (M14 melanoma) | growth (HCT-15 colon) [%] | growth (HT29 colon) | growth (SNB-75 CNS) | growth (SNB-19 CNS) [%] | growth (U251 CNS) [%] | growth (PC-3 prostate) [%] | growth (SK-MEL-5 melanoma) [%] | growth (UACC-62 melanoma) | growth (LOX IMVI melanoma) [%] | growth (SK-MEL-28 melanoma) [%] | growth (RXF 393 renal) [%] | growth (UACC-257 melanoma) [%]
COc1ccc(NC(=O)/N=c2\oc3c(OC)cccc3cc2-c2cc3ccccc3[nH]2)cc1 | 69.3 | 86.3% | 57.3% | 36.3 | 70 | 52.1 | 35.3% | 93.5% | 73.3 | 57.7% | -8.95% (active) | 36.2 | 34.1 | 39.3 | 60.6 | 65.6% | 73.1 | 81.9 |  | 
CCC(=O)Nc1ccccc1C#C/C=C\C#Cc1ccccc1SC | 77.3 | 56% | 76.8% | 47.9 | 63.9 | 59.8 | 60.1% | 59.9% | 43.9 | 29.6% | 60.6% | 79.3 | 48.9 |  | 23.8 | 40.1% | 57.9 | 81.2 |  | 
COc1cc2oc(-c3cccc(NC(=O)Nc4ccc5c(c4)OCO5)c3)cc(=O)c2c(OC)c1OC | 65.4 | 41.9% | 75.7% | 61.3 | 75.6 | 60 | 81.8% | -9.91% (active) | 42.1 | 48.2% | 21.4% | 83.5 | 62.1 | 45.6 | 45.6 | 62.1% | 38.9 | 74.2 |  | 
C=CC(=O)N[C@H](/C=C/C(=O)OCC)Cc1ccc(-c2cc(Cl)cc(Cl)c2)cc1 | 91.1 | 89.4% | 87.6% | 72.9 | 84.7 | 83.1 | 99.9% | 88.7% | 79.2 | 86.9% | 82.5% | 91.1 | 79 | 60.7 | 72.8 | 60.9% | 86.7 | 113 |  | 
Clc1nc(Cl)c2ncn(C/C=C/Cn3cnc4c(Cl)nc(Cl)nc43)c2n1 | 44.2 | 17.4% | 111% | 96.4 | 62.3 | 60.4 | 46.8% | 101% | 50.1 | 48% |  | 74.5 | 57.4 | 66.6 | 68.7 | 79.1% | 38.8 | 98.8 |  | 
CCCCCCCCCN1C(=O)/C(=c2\sc3n(c2=O)C2C(NN=3)N(CC)C(=O)N2CC)c2ccccc21 (configuration not stated) | 69.8 | 21.3% | 50.7% | 63.9 | 50.9 | 61 | 8.03% (active) | 90.8% | 73 | 7.96% (active) | -14.4% (active) | 39.7 | 25.1 | 34.3 | 72.9 | 23.7% | 19.4 | 41.3 |  | 
COc1ccc(/C=C2\Oc3cc(OCCN4CCCC4)ccc3C2=O)c(OC)c1 | 90.8 | 2.26% (active) | 102% | 88.7 | 95.1 | 100 | 87.4% | 98.9% | 80.2 | 17.6% |  | 92.2 | 76.5 | 84.9 | 90.2 | 101% | 81.2 | 96.9 |  | 
O=S(=O)(NCCCNc1nccc(-c2c(-c3ccc(F)c(O)c3)nc3sccn23)n1)c1ccc(Cl)cc1 | 87.4 | 44.2% | 2.69% (active) | 66.4 | 82.8 | 106 | 103% | 18.1% | 82.7 | 70.1% | 122% | 115 | 84.5 |  | 47.2 | 6.74% (active) | 45.5 | 23.3 |  | 
Cc1ccc(S(=O)(=O)N2CCC(C(=O)Nc3ccc(F)cc3F)CC2)cc1 | 97.4 | 91.7% | 104% | 87.1 | 111 | 81.8 | 97.5% | 102% | 103 | 75.5% | 93.2% | 86.5 | 101 | 93.9 | 64.8 | 86.4% | 82.3 | 122 |  | 
c1ccn2nnnc2c1 | 103 | 97.5% | 98.5% |  | 101 | 101 | 95.5% | -54.6% (active) | 99.8 | 98.9% | 106% | 106 | 92.7 | 97.6 | 103 | 105% | 91.9 | 106 | 110 | 101
